These results are taken from the supplement of paper PMC13380429.

Assay [1] deals with Vero E6 infected with SARS-CoV-2. The assay is described as follows: morphology score (similarity to uninfected cells); higher = more like uninfected cells. Conditions: 24 h.
Assay [2] shares this test system. The assay is described as follows: SARS-CoV-2 infection rate relative to infected DMSO; higher = more infection, active = 60 or less. The settings on record: 24 h.

With `CN(C)CCOc1cc(-c2cn[nH]c2)ccc1NC(=O)C1COc2ccccc2O1` (stereo unspecified) (0.833333 µM), the morphology score in assay [1] amounted to 0.294. For the same compound, the SARS-CoV-2 infection rate in assay [2] was 76.5% (inactive).
For `C[C@H]1c2cccc(O)c2C(=O)C2=C(O)[C@]3(O)C(=O)C(C(N)=O)=C(O)[C@@H](N(C)C)[C@@H]3[C@@H](O)[C@@H]21` [doxycycline] (10 µM), in that order: 0.0783 and 97% (inactive).
The matching figures for `CCC(C)n1ncn(-c2ccc(N3CCN(c4ccc(OCC5COC(Cn6cncn6)(c6ccc(Cl)cc6Cl)O5)cc4)CC3)cc2)c1=O` (stereo unspecified) [itraconazole] (10 µM): 0.0302 and 104% (inactive).
For `O=C(O)CNC(=O)c1nc(Cl)c2ccccc2c1O` (10 µM), in that order: 0.17 and 102% (inactive).
On to `CCC(CC)Nc1cc(C)nc(Oc2c(C)cc(C)cc2C)c1C` (10 µM), for which the morphology score in assay [1] came to 0.248. Moreover, the SARS-CoV-2 infection rate in assay [2] was 100% (inactive).
In the case of `CCOc1cc2ncc(C#N)c(Nc3ccc(F)c(Cl)c3)c2cc1NC(=O)/C=C/CN(C)C` [pelitinib] (10 µM), the morphology score in assay [1] was -0.188. Also, in assay [2], the SARS-CoV-2 infection rate is 110% (inactive).
For `O=C(Nc1ccc(F)cc1)N1CCc2ccccc2[C@@H]1c1ccc(C(F)(F)F)cc1` (10 µM), in that order: 0.195 and 87% (inactive).
The matching figures for `COc1cc(N)cn[n+]1-c1ccccc1` [amezinium] (10 µM): 0.0864 and 100% (inactive).
For `CC(C)Oc1ccc(-c2nc(-c3cccc4c3CC[C@H]4NCCC(=O)O)no2)cc1C#N` (10 µM), in that order: 0.181 and 96.5% (inactive).
Regarding `NC(=O)N/N=C/c1ccc(Oc2ccc(F)cc2)cc1` (10 µM), the morphology score in assay [1] is -0.137. Also, the SARS-CoV-2 infection rate in assay [2] was 112% (inactive).
In assay [1], `COc1cc2c(cc1OC)CN(C(=O)[C@@H](NCc1ccncc1)C(C)(C)C)CC2` (10 µM) had a morphology score of -0.115. In addition, the SARS-CoV-2 infection rate in assay [2] is 105% (inactive).
Regarding `c1ccc(Cn2c(-c3ccc(OC[C@H](C4CCNCC4)n4c(-c5ccccc5)nc5ccccc54)cc3)nc3ccccc32)cc1` [deltarasin] (0.833333 µM), the morphology score in assay [1] came to 0.147. For the same compound, the SARS-CoV-2 infection rate in assay [2] was 96% (inactive).
The matching figures for `CCN(CC)CCN[C@@H](C(=O)OCCC(C)C)c1ccccc1` [camylofine-chlorhydrate] (10 µM): 0.18 and 98% (inactive).
For `O=C(CCCCCCC(=O)Nc1ccccc1)NO` [vorinostat] (0.833333 µM), in that order: 0.00344 and 118% (inactive).
The matching figures for `C[N+]1(C)CCC(OC(=O)C(O)(c2ccccc2)C2CCCC2)C1` (stereo unspecified) [glycopyrrolate] (10 µM): 0.122 and 107% (inactive).
Regarding `CN1CCc2c(c3ccccc3n2Cc2ccccc2)C1` [mebhydrolin] (10 µM), the morphology score in assay [1] was 0.242. In assay [2], the SARS-CoV-2 infection rate was 104% (inactive).
The matching figures for `Cc1cc2c(N3CCCC3)nc(N3CCCC3)nc2n1C` (10 µM): 0.452 and 75% (inactive).
The matching figures for `CCN(CC)CCN(Cc1ccc(-c2ccc(C(F)(F)F)cc2)cc1)C(=O)Cn1c(SCc2ccc(F)cc2)nc(=O)c2c1CCC2` [darapladib] (0.833333 µM): -0.0453 and 106% (inactive).
`Cc1cn([C@H]2C=C[C@@H](CO)O2)c(=O)[nH]c1=O` [stavudine] (10 µM) yielded a morphology score in assay [1] of 0.031. The SARS-CoV-2 infection rate in assay [2] is 106% (inactive).
With `CC(C)(N)CC12CC3CC(CC(C3)C1)C2` [somantadine] (10 µM), the morphology score in assay [1] was 0.178. The SARS-CoV-2 infection rate in assay [2] was 96% (inactive).
For `C[C@]12CC[C@H]3[C@@H](CCC4=CC(=O)CC[C@@H]43)[C@@H]1CC[C@@H]2O` [Nandrolone] (10 µM), in that order: 0.24 and 89.5% (inactive).
For `CC(=O)OCC(=O)[C@@]12OC3(CCCC3)O[C@@H]1C[C@H]1[C@@H]3CCC4=CC(=O)C=C[C@]4(C)[C@@]3(F)[C@@H](O)C[C@@]12C` [amcinonide] (10 µM), in that order: 0.114 and 110% (inactive).
For `Cc1cc(C)c(S(=O)(=O)Nc2ccccc2C(F)(F)F)c(C)c1` (10 µM), in that order: -0.0872 and 113% (inactive).
Compound `NC(CO)(CO)CO` [trometamol] (10 µM) displayed a morphology score in assay [1] of -0.0719. Also, the SARS-CoV-2 infection rate in assay [2] was 106% (inactive).
`O=C(CCCN1CCC(O)(c2ccc(Cl)cc2)CC1)c1ccc(F)cc1` [haloperidol] (10 µM) registered a morphology score in assay [1] of -0.0179. Besides, in assay [2], the SARS-CoV-2 infection rate is 114% (inactive).
The matching figures for `CCn1c(-c2nonc2N)nc2cnc(Oc3cccc(NC(=O)c4ccc(OCCN5CCOCC5)cc4)c3)cc21` (10 µM): 0.306 and 97% (inactive).
For `CO/N=C(\C(=O)N[C@@H]1C(=O)N2C(C(=O)O)=CCS[C@H]12)c1csc(N)n1` [ceftizoxim] (10 µM), in that order: -0.0509 and 102% (inactive).
`Cc1ccc(/C(=C\CN2CCCC2)c2cccc(/C=C/C(=O)O)n2)cc1` [acrivastine] (10 µM) gave a morphology score in assay [1] of -0.036. Moreover, the SARS-CoV-2 infection rate in assay [2] was 104% (inactive).
